# In the supplement of paper PMC11732987, “Enantioselective OTUD7B fragment discovery through chemoproteomics screening and high-throughput optimisation” (Communications Chemistry, 2025):
# Unmarked numbers belong to inactive results.
# How the values were obtained:
# Assay in all cases: log2 ratio of Biotin-Ahx-Ub-VS probe labelling (fragment/DMSO); higher = less target engagement (more negative = stronger competition), active = hit call of the paper (q ≤ 0.05, log2 ratio ≤ -1)
# Conditions in all cases: compound concentration: 200 uM; treatment time: 3 h
# ALG13 = target: T1, ALG13 (UniProt Q9NP73)
# T1 sequence (whole entry): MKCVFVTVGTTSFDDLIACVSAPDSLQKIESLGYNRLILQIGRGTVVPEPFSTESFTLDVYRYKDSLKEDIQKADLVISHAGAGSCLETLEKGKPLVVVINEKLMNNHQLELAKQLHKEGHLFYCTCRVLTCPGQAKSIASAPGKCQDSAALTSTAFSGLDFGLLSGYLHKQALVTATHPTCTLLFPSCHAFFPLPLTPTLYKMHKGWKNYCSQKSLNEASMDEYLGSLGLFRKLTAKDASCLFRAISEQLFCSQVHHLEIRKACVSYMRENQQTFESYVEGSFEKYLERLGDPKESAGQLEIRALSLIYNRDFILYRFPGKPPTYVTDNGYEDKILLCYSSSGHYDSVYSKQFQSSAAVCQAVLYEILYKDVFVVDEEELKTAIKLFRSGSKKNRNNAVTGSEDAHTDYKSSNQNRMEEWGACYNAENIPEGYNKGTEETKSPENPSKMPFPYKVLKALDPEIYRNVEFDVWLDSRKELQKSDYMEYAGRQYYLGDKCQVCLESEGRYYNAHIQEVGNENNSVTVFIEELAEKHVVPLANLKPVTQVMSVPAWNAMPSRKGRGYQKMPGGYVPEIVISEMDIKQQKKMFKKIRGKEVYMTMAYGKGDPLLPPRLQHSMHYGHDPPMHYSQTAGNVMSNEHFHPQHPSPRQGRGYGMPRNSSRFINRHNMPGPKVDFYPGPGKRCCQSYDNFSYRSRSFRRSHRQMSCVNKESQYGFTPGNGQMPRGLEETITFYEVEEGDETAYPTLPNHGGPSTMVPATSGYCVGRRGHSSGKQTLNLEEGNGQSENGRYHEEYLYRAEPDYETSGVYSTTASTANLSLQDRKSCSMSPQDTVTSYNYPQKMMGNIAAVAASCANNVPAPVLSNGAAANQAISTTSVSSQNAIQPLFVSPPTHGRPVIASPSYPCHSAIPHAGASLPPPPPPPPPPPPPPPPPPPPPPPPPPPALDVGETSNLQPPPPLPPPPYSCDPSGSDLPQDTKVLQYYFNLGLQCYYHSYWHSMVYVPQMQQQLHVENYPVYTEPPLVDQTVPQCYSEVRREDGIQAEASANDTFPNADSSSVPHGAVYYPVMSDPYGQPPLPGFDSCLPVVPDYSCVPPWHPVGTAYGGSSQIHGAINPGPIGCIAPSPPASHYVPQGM
# Summary of the method: (§1)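 HEK293T lysate (495 µg per sample, in Tris/CHAPS/IGEPAL buffer with protease inhibitors) was treated in triplicate with fragment at 200 µM or with DMSO for 3 h. It was then treated with Biotin-Ahx-Ub-VS (0.5 µM final) for 1 h. Labelled DUBs were NeutrAvidin-enriched, digested with LysC and trypsin, and run by diaPASEF LC-MS/MS. Spectronaut label-free quantities were global-median-normalised. Values are average log2 ratios fragment/DMSO by unpaired t-test, using proteins with ≥2 unique peptides.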
# ATXN3 = ATXN3 (UniProt P54252)
# Sequence of ATXN3 (P54252 whole entry): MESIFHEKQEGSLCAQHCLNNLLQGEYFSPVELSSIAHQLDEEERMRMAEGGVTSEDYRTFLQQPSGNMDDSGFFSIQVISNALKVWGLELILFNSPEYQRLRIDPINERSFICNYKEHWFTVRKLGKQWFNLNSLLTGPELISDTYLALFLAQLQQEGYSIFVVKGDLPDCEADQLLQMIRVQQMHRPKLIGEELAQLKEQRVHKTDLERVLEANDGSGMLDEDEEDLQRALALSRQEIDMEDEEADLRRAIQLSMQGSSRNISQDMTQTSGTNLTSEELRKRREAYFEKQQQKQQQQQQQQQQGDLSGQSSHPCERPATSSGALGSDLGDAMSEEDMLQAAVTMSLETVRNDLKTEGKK
# Summary of the method: as §1
# BAP1 = target: T2, BAP1 (UniProt Q92560)
# T2 sequence (whole entry): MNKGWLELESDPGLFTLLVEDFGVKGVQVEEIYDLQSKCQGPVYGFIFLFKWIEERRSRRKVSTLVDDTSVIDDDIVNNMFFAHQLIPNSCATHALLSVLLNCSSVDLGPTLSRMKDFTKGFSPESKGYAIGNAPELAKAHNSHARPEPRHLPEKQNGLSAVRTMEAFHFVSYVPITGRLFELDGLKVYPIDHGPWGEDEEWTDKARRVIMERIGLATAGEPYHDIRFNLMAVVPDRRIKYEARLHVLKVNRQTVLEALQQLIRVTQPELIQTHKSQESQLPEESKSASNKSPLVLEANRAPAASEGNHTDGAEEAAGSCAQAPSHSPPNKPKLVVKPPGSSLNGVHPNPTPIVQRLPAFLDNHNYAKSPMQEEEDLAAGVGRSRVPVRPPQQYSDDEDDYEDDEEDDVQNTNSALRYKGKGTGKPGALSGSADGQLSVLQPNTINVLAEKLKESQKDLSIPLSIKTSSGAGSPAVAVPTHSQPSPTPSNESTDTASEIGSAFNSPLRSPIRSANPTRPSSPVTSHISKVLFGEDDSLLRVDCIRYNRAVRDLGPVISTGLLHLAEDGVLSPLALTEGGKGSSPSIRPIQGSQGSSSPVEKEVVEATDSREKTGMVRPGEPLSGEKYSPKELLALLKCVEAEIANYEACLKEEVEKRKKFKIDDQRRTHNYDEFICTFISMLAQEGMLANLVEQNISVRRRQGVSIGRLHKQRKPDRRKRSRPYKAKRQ
# Summary of the method: as §1
# EIF3F = EIF3F (UniProt O00303)
# Sequence of EIF3F (O00303 whole entry): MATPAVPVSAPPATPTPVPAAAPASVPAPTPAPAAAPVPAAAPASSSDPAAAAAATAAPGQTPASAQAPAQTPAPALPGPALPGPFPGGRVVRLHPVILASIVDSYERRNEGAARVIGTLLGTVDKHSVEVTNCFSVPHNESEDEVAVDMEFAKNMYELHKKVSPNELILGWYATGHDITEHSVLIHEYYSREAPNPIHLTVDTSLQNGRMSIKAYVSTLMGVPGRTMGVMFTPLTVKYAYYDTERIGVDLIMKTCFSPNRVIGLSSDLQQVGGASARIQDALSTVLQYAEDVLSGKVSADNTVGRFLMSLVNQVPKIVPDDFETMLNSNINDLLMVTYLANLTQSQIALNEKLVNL
# Summary of the method: as §1
# EIF3H = EIF3H (UniProt O15372)
# Sequence of EIF3H (O15372 whole entry): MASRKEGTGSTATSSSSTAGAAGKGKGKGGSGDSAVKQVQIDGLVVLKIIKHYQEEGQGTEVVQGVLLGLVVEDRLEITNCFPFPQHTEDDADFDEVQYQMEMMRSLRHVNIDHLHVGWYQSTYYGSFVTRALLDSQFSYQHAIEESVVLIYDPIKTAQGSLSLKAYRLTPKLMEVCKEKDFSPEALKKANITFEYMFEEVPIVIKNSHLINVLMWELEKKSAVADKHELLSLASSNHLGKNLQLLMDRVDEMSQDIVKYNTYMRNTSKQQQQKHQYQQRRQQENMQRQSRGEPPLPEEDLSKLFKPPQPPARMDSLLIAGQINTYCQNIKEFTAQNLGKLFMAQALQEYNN
# Summary of the method: as §1
# FAM105A = target: T3, FAM105A (UniProt Q9NUU6)
# T3 sequence (whole entry): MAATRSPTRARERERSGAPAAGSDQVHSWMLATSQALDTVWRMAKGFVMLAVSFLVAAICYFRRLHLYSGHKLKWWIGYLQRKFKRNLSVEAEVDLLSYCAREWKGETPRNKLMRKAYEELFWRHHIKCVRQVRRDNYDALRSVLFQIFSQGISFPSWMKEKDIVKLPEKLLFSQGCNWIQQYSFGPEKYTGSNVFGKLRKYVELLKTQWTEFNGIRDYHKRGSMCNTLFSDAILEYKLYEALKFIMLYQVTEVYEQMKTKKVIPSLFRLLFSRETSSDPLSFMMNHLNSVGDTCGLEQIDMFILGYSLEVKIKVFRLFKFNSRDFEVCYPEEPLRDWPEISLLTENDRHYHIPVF
# Summary of the method: as §1
# OTUB1 = OTUB1 (UniProt Q96FW1)
# Sequence of OTUB1 (Q96FW1 whole entry): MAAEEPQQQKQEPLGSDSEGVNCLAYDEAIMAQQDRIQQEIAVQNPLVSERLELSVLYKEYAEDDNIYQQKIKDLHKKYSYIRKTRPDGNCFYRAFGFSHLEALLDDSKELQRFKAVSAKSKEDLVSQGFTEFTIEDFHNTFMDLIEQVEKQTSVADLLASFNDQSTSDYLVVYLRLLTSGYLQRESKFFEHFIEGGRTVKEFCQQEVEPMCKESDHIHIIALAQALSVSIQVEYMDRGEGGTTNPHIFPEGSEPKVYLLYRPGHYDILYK
# Summary of the method: as §1
# OTUD4 = target: T4, OTUD4 (UniProt Q01804)
# T4 sequence (whole entry): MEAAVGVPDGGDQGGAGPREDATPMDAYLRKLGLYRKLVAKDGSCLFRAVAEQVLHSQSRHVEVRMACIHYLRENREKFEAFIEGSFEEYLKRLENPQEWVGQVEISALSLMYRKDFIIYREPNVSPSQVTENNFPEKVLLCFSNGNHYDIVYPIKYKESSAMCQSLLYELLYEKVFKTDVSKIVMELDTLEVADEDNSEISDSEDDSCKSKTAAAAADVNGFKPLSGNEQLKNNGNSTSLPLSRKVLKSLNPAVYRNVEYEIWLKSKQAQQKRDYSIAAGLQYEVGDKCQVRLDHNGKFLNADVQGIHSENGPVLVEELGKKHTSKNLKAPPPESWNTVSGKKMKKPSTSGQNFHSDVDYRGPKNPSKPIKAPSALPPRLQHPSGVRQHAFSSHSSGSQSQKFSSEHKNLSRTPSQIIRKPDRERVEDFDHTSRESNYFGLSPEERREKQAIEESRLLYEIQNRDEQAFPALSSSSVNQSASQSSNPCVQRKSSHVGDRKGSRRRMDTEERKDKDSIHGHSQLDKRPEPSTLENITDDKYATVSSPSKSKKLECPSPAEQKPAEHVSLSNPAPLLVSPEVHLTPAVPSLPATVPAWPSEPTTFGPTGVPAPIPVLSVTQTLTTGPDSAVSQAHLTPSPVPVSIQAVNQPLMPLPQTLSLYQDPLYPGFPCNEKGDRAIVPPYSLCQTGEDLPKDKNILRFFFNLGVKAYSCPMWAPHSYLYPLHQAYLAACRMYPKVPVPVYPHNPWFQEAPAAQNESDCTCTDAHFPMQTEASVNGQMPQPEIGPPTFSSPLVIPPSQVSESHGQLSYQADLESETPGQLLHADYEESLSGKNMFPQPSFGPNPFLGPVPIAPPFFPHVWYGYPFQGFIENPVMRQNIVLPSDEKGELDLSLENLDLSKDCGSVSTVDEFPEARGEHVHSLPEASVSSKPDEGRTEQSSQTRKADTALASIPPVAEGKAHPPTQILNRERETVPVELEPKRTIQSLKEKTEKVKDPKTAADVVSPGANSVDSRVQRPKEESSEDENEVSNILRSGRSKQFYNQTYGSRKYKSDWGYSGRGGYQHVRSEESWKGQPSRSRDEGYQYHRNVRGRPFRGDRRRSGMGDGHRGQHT
# Summary of the method: as §1
# OTUD5 = target: T5, OTUD5 (UniProt Q96G74)
# T5 sequence (whole entry): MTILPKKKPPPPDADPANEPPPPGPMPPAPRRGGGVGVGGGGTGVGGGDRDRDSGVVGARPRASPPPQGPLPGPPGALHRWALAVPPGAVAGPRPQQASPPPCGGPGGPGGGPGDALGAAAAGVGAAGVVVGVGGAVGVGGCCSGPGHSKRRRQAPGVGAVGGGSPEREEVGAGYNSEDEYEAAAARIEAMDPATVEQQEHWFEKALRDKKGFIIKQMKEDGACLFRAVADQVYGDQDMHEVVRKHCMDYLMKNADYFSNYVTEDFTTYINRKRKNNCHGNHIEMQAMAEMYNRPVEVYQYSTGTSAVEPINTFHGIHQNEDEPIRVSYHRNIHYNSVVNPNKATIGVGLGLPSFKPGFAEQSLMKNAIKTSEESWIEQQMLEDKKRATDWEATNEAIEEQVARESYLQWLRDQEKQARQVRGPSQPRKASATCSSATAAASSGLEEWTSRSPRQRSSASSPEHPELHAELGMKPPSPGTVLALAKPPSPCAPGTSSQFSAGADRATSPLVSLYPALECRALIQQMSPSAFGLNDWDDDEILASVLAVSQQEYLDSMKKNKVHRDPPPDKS
# Summary of the method: as §1
smiles,measurement,setting,value
Cc1ccc(C)c(NC(=O)CCl)c1,log2 ratio of Biotin-Ahx-Ub-VS probe labelling,ALG13,0.0947
same,log2 ratio of Biotin-Ahx-Ub-VS probe labelling,ATXN3,-0.548
same,log2 ratio of Biotin-Ahx-Ub-VS probe labelling,BAP1,-3.51 (active)
same,log2 ratio of Biotin-Ahx-Ub-VS probe labelling,EIF3F,-0.246
same,log2 ratio of Biotin-Ahx-Ub-VS probe labelling,EIF3H,0.0185
same,log2 ratio of Biotin-Ahx-Ub-VS probe labelling,FAM105A,-0.0979
same,log2 ratio of Biotin-Ahx-Ub-VS probe labelling,OTUB1,-0.23
same,log2 ratio of Biotin-Ahx-Ub-VS probe labelling,OTUD4,-0.598
same,log2 ratio of Biotin-Ahx-Ub-VS probe labelling,OTUD5,-0.833
